Assay results reported in PubChem BioAssay AID1159580 (chemical genetic matrix, 2015).
Out of some 5,500 compounds screened, about 2,000 (36%) were called active. Roughly 18% stayed inconclusive and do not appear here. Rule as the data show it: active = normalized growth mostly below about 0.91 (no sharp cut-off); inconclusive = no clear call, values can overlap the other calls; inactive = mostly above about 0.92. This is one part of the list.

Assay: chemical genetic growth profiling, strain panel (AID 1159580);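 also: tested at 20 µM; growth read once vehicle control cultures reached saturation at 30 °C; 1 = growth at the plate median or of vehicle wells; lower values mean less growth of the strain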
Conditions: growth OD

Measured: normalized growth

CCOc1ccc2c(c1)C(C)=CC(C)(C)N2
inactive: S. cerevisiae deletion strains, locus YJR043C, strain POL32, active compounds read low 0.979 | S. cerevisiae deletion strains, locus YJR075W, strain HOC1, active compounds read low 0.975 | S. cerevisiae deletion strains, locus YKL009W, strain mrt4, active compounds read low 0.988 | S. cerevisiae deletion strains, locus YKL068W, active compounds read low 0.989 | S. cerevisiae deletion strains, locus YKL085W, strain MDH1 (second series), active compounds read low 0.987 | S. cerevisiae deletion strains, locus YKL085W, strain MDH1, active compounds read low 0.987 | S. cerevisiae deletion strains, locus YKL160W, strain elf1, active compounds read low 0.996 | S. cerevisiae deletion strains, locus YKL190W, strain CNB1, active compounds read low 0.997 | S. cerevisiae deletion strains, locus YKR001C, strain vps1, active compounds read low 0.976 | S. cerevisiae deletion strains, locus YKR026C, strain gcn3, active compounds read low 0.979 | S. cerevisiae deletion strains, locus YKR091W, strain srl3, active compounds read low 0.98 | S. cerevisiae deletion strains, locus YLL001W, strain dnm1, active compounds read low 1 | S. cerevisiae deletion strains, locus YLL026W, active compounds read low 0.986 | S. cerevisiae deletion strains, locus YLL041C, strain sdh2, active compounds read low 0.989 | S. cerevisiae deletion strains, locus YLR027C, strain aat2, active compounds read low 1.01 | S. cerevisiae deletion strains, locus YLR039C, strain RIC1, active compounds read low 0.997 | S. cerevisiae deletion strains, locus YLR058C, strain SHM2, active compounds read low 0.984 | S. cerevisiae deletion strains, locus YLR102C, strain apc9, active compounds read low 0.992 | S. cerevisiae deletion strains, locus YLR221C, strain rsa3, active compounds read low 1 | S. cerevisiae deletion strains, locus YLR258W, strain gsy2, active compounds read low 0.997 | S. cerevisiae deletion strains, locus YLR262C, strain YPT6 (second series), active compounds read low 0.981 | S. cerevisiae deletion strains, locus YLR262C, strain YPT6, active compounds read low 0.969 | S. cerevisiae deletion strains, locus YLR268W, strain sec22, active compounds read low 0.924 | S. cerevisiae deletion strains, locus YLR320W, strain mms22, active compounds read low 0.982 | S. cerevisiae deletion strains, locus YLR330W, strain CHS5, active compounds read low 1 | S. cerevisiae deletion strains, locus YLR342W, strain FKS1 (second series), active compounds read low 0.999 | S. cerevisiae deletion strains, locus YLR342W, strain FKS1, active compounds read low 0.987 | S. cerevisiae deletion strains, locus YLR357W, strain rsc2, active compounds read low 0.963 | S. cerevisiae deletion strains, locus YLR370C, strain arc18, active compounds read low 0.998 | S. cerevisiae deletion strains, locus YLR371W, strain rom2, active compounds read low 0.976 | S. cerevisiae deletion strains, locus YLR384C, strain iki3, active compounds read low 0.989 | S. cerevisiae deletion strains, locus YLR418C, strain cdc73, active compounds read low 0.983 | S. cerevisiae deletion strains, locus YML016C, strain PPZ1, active compounds read low 0.984 | S. cerevisiae deletion strains, locus YML032C, strain rad52, active compounds read low 0.977 | S. cerevisiae deletion strains, locus YML120C, strain ndi1, active compounds read low 1 | S. cerevisiae deletion strains, locus YML124C, strain tub3, active compounds read low 0.989 | S. cerevisiae deletion strains, locus YMR058W, strain fet3, active compounds read low 0.988 | S. cerevisiae deletion strains, locus YMR078C, strain ctf18, active compounds read low 0.972 | S. cerevisiae deletion strains, locus YMR125W, strain sto1, active compounds read low 0.981 | S. cerevisiae deletion strains, locus YMR129W, active compounds read low 0.991 | S. cerevisiae deletion strains, locus YMR205C, strain PFK2, active compounds read low 0.987 | S. cerevisiae deletion strains, locus YMR223W, strain ubp8, active compounds read low 0.998 | S. cerevisiae deletion strains, locus YMR231W, strain pep5, active compounds read low 0.963 | S. cerevisiae deletion strains, locus YMR263W, strain SAP30, active compounds read low 0.981 | S. cerevisiae deletion strains, locus YMR307W, strain GAS1, active compounds read low 0.971 | S. cerevisiae deletion strains, locus YNL067W, strain RPL9B, active compounds read low 0.977 | S. cerevisiae deletion strains, locus YNL071W, strain lat1, active compounds read low 0.991 | S. cerevisiae deletion strains, locus YNL128W, strain TEP1, active compounds read low 0.99 | S. cerevisiae deletion strains, locus YNL153C, strain GIM3, active compounds read low 0.98 | S. cerevisiae deletion strains, locus YNL209W, strain ssb2, active compounds read low 0.994 | S. cerevisiae deletion strains, locus YNL233W, strain BNI4, active compounds read low 0.978 | S. cerevisiae deletion strains, locus YNL248C, strain rpa49, active compounds read low 0.986 | S. cerevisiae deletion strains, locus YNL250W, strain rad50, active compounds read low 0.986 | S. cerevisiae deletion strains, locus YNL271C, strain bni1, active compounds read low 0.968 | S. cerevisiae deletion strains, locus YNL298W, strain CLA4, active compounds read low 0.974 | S. cerevisiae deletion strains, locus YNL307C, strain MCK1, active compounds read low 0.985 | S. cerevisiae deletion strains, locus YNL322C, strain KRE1 (second series), active compounds read low 0.984 | S. cerevisiae deletion strains, locus YNL322C, strain KRE1, active compounds read low 0.993 | S. cerevisiae deletion strains, locus YNR049C, strain mso1, active compounds read low 0.989 | S. cerevisiae deletion strains, locus YNR052C, strain pop2, active compounds read low 1 | S. cerevisiae deletion strains, locus YOL006C, strain TOP1, active compounds read low 0.841 | S. cerevisiae deletion strains, locus YOL012C, strain htz1 1.09 | S. cerevisiae deletion strains, locus YOL147C, strain pex11, active compounds read low 0.98 | S. cerevisiae deletion strains, locus YOR001W, strain rrp6, active compounds read low 1.01 | S. cerevisiae deletion strains, locus YOR061W, strain CKA2, active compounds read low 0.981 | S. cerevisiae deletion strains, locus YOR069W, strain VPS5, active compounds read low 0.984 | S. cerevisiae deletion strains, locus YOR070C, strain gyp1, active compounds read low 0.995 | S. cerevisiae deletion strains, locus YOR080W, strain dia2, active compounds read low 0.989 | S. cerevisiae deletion strains, locus YOR083W, strain WHI5, active compounds read low 0.989 | S. cerevisiae deletion strains, locus YOR106W, strain vam3, active compounds read low 1 | S. cerevisiae deletion strains, locus YOR136W, strain idh2, active compounds read low 0.99 | S. cerevisiae deletion strains, locus YOR144C, strain elg1, active compounds read low 0.992 | S. cerevisiae deletion strains, locus YOR184W, strain ser1, active compounds read low 0.969 | S. cerevisiae deletion strains, locus YOR265W, strain rbl2, active compounds read low 1.03 | S. cerevisiae deletion strains, locus YOR270C, strain vph1, active compounds read low 1 | S. cerevisiae deletion strains, locus YOR290C, strain snf2, active compounds read low 0.991 | S. cerevisiae deletion strains, locus YOR316C, strain cot1, active compounds read low 0.983 | S. cerevisiae deletion strains, locus YPL051W, strain arl3, active compounds read low 0.985 | S. cerevisiae deletion strains, locus YPL055C, strain LGE1, active compounds read low 0.997 | S. cerevisiae deletion strains, locus YPL078C, strain atp4, active compounds read low 1.02 | S. cerevisiae deletion strains, locus YPL106C, strain sse1, active compounds read low 0.964 | S. cerevisiae deletion strains, locus YPL240C, strain hsp82, active compounds read low 0.991 | S. cerevisiae deletion strains, locus YPL241C, strain CIN2, active compounds read low 0.997 | S. cerevisiae deletion strains, locus YPR119W, strain clb2, active compounds read low 0.984 | S. cerevisiae deletion strains, locus YPR141C, strain kar3, active compounds read low 0.973 | S. cerevisiae deletion strains, locus YPR163C, strain tif3, active compounds read low 0.978 | S. cerevisiae deletion strains, locus YPR167C, strain met16, active compounds read low 0.987 | S. cerevisiae deletion strains, strain wtn01, active compounds read low 0.967 | S. cerevisiae strains, strain wild type, active compounds read low 0.996
